# From the supplement of paper PMC8728848
# This is one part of a sample in which the strongest signals are shown more often than they occur.
# B1: PX9937J-pdi-523-26-523 (Parabacteroides distasonis) (protein)
# chain: EPVSSISDANYWKSPDLFKAFNIGLHGLLRSQSSYNIFVLGEPRSDIYGDQPFGGEATQGVERFSYNTINAEFTGISNFANFYTTLNQINLMIRRTNETDLLGEAEKNYYLGQAYGLRAYIYFHLLRSWGDVIITTEPTLGSELDISHLDKAASPASEVMDLIKKDIDASEKAFGGDYSYKQGKCYWSKPATLMLKGEVYLWSGRQMGGGTGDYTVAKTALQDLQQNGNLKLQEKFTDVFSFNNKENSEMIFALHSGKEDDFMMWRDYNWRNNMVPQREYMAGYCDETGTPFLEIPGYNLQGLMRYQVKKDHYLKSFREGDTRLKGTLKAVYKKHEDGTLEYIAPIQYKFQGTTLEGSNERSWYDDYPIYRYADALLLLAEAKALLGEDPSTEINAVRERAYGSEYFNAHKNEVAYPNDKGSFYNDNPFEAGDENVMEAILKERLREFFFEGKRWYDLRRFGKDYVLKYTTAQESRLLWPINEGALTNNPALKQTPGY
# Legend:
# Experiment in all cases: glycan array binding signal (z-score within array); higher = stronger binding
# Conditions in all cases: glycan notation: IUPAC condensed, linker removed
# Gal3S6S(b1-4)GlcNAc = target: Gal3S6S(b1-4)GlcNAc
# How it was run: (§1)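 Glycan array data were curated from 3228 arrays in the Consortium for Functional Glycomics database and kept only where the protein sequence was available. Glycan names were converted to IUPAC-condensed notation, and columns mapping to the same glycan were averaged. The binding signal is a within-array Z-score, averaged across arrays of the same protein sequence at different concentrations or buffers and across linkers. Negative Z-scores can be read as non-binding.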
# Gal4S6S(b1-4)GlcNAc = target: Gal4S6S(b1-4)GlcNAc
# How it was run: as §1
# GalNAc(b1-4)GlcNAc6S = target: GalNAc(b1-4)GlcNAc6S
# How it was run: as §1
# GalNAc3S(b1-4)GlcNAc = target: GalNAc3S(b1-4)GlcNAc
# How it was run: as §1
# Glc(b1-4)Glc = target: Glc(b1-4)Glc
# How it was run: as §1
# GlcA(b1-6)Gal = target: GlcA(b1-6)Gal
# How it was run: as §1
# [1] = target: GlcNAc(a1-4)Gal(b1-4)GlcNAc(b1-3)Gal(b1-4)GlcNAc
# How it was run: as §1
# [2] = target: GlcNAc(b1-2)Gal(b1-3)GalNAc
# How it was run: as §1
# [3] = target: GlcNAc(b1-2)[GlcNAc(b1-4)]Man(a1-3)[GlcNAc(b1-4)][GlcNAc(b1-2)[GlcNAc(b1-6)]Man(a1-6)]Man(b1-4)GlcNAc(b1-4)[Fuc(a1-6)]GlcNAc
# How it was run: as §1
# [4] = target: GlcNAc(b1-3)Gal(b1-4)GlcNAc(b1-3)Gal(b1-4)GlcNAc(b1-3)Gal(b1-4)GlcNAc(b1-3)Gal(b1-4)GlcNAc(b1-2)[GlcNAc(b1-3)Gal(b1-4)GlcNAc(b1-3)Gal(b1-4)GlcNAc(b1-3)Gal(b1-4)GlcNAc(b1-3)Gal(b1-4)GlcNAc(b1-6)]Man(a1-6)[GlcNAc(b1-3)Gal(b1-4)GlcNAc(b1-3)Gal(b1-4)GlcNAc(b1-3)Gal(b1-4)GlcNAc(b1-3)Gal(b1-4)GlcNAc(b1-2)Man(a1-3)]Man(b1-4)GlcNAc(b1-4)[Fuc(a1-6)]GlcNAc
# How it was run: as §1
# [5] = target: GlcNAc(b1-3)Gal(b1-4)GlcNAc(b1-3)GalNAc
# How it was run: as §1
# [6] = target: GlcNAc(b1-3)Gal(b1-4)GlcNAc(b1-6)[Gal(b1-3)]GalNAc
# How it was run: as §1
# [7] = target: GlcNAc6S(b1-3)Gal(b1-4)GlcNAc
# How it was run: as §1
# [8] = target: Man(a1-2)Man(a1-2)Man(a1-6)[Man(a1-3)]Man
# How it was run: as §1
# Man(a1-2)Man(a1-3)Man = target: Man(a1-2)Man(a1-3)Man
# How it was run: as §1
# [9] = target: Man(a1-2)Man(a1-3)[Man(a1-2)Man(a1-6)]Man(a1-6)[Man(a1-2)Man(a1-2)Man(a1-3)]Man
# How it was run: as §1
# [10] = target: Neu5Ac(a2-3)Gal(b1-3)GlcNAc(b1-3)Gal(b1-3)GlcNAc
# How it was run: as §1
# [11] = target: Neu5Ac(a2-3)Gal(b1-3)[Fuc(a1-4)]GlcNAc
# How it was run: as §1
# [12] = target: Neu5Ac(a2-3)Gal(b1-3)[Neu5Ac(a2-6)]GalNAc
# How it was run: as §1
# [13] = target: Neu5Ac(a2-3)Gal(b1-4)GlcNAc(b1-6)[Gal(b1-3)]GalNAc
# How it was run: as §1
# [14] = target: Neu5Ac(a2-3)Gal(b1-4)[Fuc(a1-3)]GlcNAc(b1-3)Gal(b1-4)GlcNAc
# How it was run: as §1
# [15] = target: Neu5Ac(a2-6)Gal(b1-4)GlcNAc(b1-2)Man(a1-3)Man(b1-4)GlcNAc(b1-4)GlcNAc
# How it was run: as §1
# [16] = target: Neu5Ac(a2-6)Gal(b1-4)GlcNAc(b1-2)Man(a1-3)[Gal(b1-4)GlcNAc(b1-2)Man(a1-6)]Man(b1-4)GlcNAc(b1-4)GlcNAc
# How it was run: as §1
# [17] = target: Neu5Ac(a2-6)Gal(b1-4)GlcNAc(b1-2)Man(a1-3)[Neu5Ac(a2-3)Gal(b1-4)GlcNAc(b1-2)Man(a1-6)]Man(b1-4)GlcNAc(b1-4)GlcNAc
# How it was run: as §1
# [18] = target: Neu5Ac(a2-6)Gal(b1-4)GlcNAc(b1-3)Gal(b1-3)GlcNAc
# How it was run: as §1
# [19] = target: Neu5Ac(a2-6)Gal(b1-4)GlcNAc(b1-6)[Gal(b1-3)]GalNAc
# How it was run: as §1
# [20] = target: Neu5Ac(a2-8)Neu5Ac(a2-8)Neu5Ac
# How it was run: as §1
# [21] = target: Neu5Ac(a2-8)Neu5Gc(a2-3)Gal(b1-4)GlcNAc
# How it was run: as §1
# [22] = target: Neu5Ac9Ac(a2-3)Gal(b1-4)GlcNAc
# How it was run: as §1
binder,measurement,setting,value
B1,glycan array binding signal (z-score),Gal3S6S(b1-4)GlcNAc,0.142
same,glycan array binding signal (z-score),Gal4S6S(b1-4)GlcNAc,-0.181
same,glycan array binding signal (z-score),GalNAc(b1-4)GlcNAc6S,4.57
same,glycan array binding signal (z-score),GalNAc3S(b1-4)GlcNAc,0.755
same,glycan array binding signal (z-score),Glc(b1-4)Glc,-0.296
same,glycan array binding signal (z-score),GlcA(b1-6)Gal,-0.638
same,glycan array binding signal (z-score),[1],-0.296
same,glycan array binding signal (z-score),[2],-0.438
same,glycan array binding signal (z-score),[3],-0.488
same,glycan array binding signal (z-score),[4],4.67
same,glycan array binding signal (z-score),[5],-0.404
same,glycan array binding signal (z-score),[6],-0.195
same,glycan array binding signal (z-score),[7],0.294
same,glycan array binding signal (z-score),[8],-0.284
same,glycan array binding signal (z-score),Man(a1-2)Man(a1-3)Man,-0.138
same,glycan array binding signal (z-score),[9],-0.317
same,glycan array binding signal (z-score),[10],-1
same,glycan array binding signal (z-score),[11],0.062
same,glycan array binding signal (z-score),[12],0.071
same,glycan array binding signal (z-score),[13],-0.1
same,glycan array binding signal (z-score),[14],3.41
same,glycan array binding signal (z-score),[15],-0.373
same,glycan array binding signal (z-score),[16],4.14
same,glycan array binding signal (z-score),[17],-0.327
same,glycan array binding signal (z-score),[18],-0.303
same,glycan array binding signal (z-score),[19],0.505
same,glycan array binding signal (z-score),[20],-0.094
same,glycan array binding signal (z-score),[21],9.17
same,glycan array binding signal (z-score),[22],-0.44
